The values below come from publication PMC7862700, “An all-to-all approach to the identification of sequence-specific readers for epigenetic DNA modifications on cytosine”.

Test in all cases: DAPPL (digital affinity profiling via proximity ligation, sequencing); 10 mM Tris-HCl pH 7.5, 50 mM NaCl, 1 mM DTT, 4% glycerol, room temperature, 30 min; GST-TFs on glutathione beads, 16-mer random dsDNA library, 0.1% formaldehyde crosslink after washing; high values mean tight binding
What all share (conditions): protein: recombinant; tags: N-terminal GST; dsDNA, one strand shown

One test addresses T1, FEV (Homo sapiens, UniProt Q99581 1-238).
T1 sequence: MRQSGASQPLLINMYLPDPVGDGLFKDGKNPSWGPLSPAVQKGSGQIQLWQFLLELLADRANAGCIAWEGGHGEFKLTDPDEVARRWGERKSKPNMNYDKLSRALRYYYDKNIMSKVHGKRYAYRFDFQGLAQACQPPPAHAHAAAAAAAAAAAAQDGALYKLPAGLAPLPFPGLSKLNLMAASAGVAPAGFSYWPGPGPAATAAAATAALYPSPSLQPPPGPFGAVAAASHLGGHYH
The method, boiled down:
(§1)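 Binding signal is given per hexamer as its read frequency for a factor divided by its frequency in the tag-only sample. GST-fused human transcription factors were expressed in yeast, captured on glutathione beads, barcoded with DNA and pooled with that sample, then incubated with 200 nmole of a 16-mer random double-stranded DNA library in Tris/NaCl/DTT/glycerol buffer for 30 min at room temperature. The pools were then washed, crosslinked, proximity-ligated, amplified by PCR and sequenced on an Illumina NextSeq500.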

A further test deals with ETV5 (Homo sapiens, UniProt P41161 1-510). The method, boiled down: as §1
ETV5, sequence (P41161 whole entry): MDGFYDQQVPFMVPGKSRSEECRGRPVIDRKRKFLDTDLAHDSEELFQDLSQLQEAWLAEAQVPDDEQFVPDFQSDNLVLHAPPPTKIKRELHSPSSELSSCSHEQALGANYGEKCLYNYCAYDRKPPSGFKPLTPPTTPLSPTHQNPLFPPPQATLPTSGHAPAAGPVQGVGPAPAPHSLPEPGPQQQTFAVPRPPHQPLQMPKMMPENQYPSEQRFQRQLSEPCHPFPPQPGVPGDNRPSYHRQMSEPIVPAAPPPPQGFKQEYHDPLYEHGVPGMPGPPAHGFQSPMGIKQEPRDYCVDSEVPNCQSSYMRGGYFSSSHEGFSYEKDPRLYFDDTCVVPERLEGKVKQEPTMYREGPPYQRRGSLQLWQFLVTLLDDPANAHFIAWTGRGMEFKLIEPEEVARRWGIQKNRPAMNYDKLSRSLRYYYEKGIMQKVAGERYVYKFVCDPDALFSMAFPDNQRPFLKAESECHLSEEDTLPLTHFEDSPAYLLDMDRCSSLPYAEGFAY
A further test concerns the target T2, SPIC (Homo sapiens, UniProt Q8N5J4 1-248).
T2 sequence: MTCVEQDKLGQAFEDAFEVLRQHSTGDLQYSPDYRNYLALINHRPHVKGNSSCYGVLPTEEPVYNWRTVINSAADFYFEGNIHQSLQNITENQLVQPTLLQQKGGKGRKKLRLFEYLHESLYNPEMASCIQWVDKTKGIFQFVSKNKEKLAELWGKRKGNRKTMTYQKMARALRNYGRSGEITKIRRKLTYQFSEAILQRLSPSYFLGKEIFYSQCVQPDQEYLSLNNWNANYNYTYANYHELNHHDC
The method, boiled down:
as §1

In another test the target is ELF4 (Homo sapiens, UniProt Q99607 1-663). In outline:
as §1

A further test concerns the target T3, ELK4 (Homo sapiens, UniProt P28324-2 1-405).
T3 sequence: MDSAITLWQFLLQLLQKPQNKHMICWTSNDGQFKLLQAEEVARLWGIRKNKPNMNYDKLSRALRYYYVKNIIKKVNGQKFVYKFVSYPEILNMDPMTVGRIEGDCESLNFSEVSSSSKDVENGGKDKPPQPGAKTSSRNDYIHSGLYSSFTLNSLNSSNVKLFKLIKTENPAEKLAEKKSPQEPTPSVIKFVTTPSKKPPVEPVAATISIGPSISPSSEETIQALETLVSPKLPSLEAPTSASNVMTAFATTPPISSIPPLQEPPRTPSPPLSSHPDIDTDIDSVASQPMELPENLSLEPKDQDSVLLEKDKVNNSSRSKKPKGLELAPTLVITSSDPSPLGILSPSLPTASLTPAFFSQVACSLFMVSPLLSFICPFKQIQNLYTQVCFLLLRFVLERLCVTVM
The method, boiled down:
as §1

The target in another test is T4, ETV2 (Homo sapiens, UniProt O00321 1-342).
T4 sequence: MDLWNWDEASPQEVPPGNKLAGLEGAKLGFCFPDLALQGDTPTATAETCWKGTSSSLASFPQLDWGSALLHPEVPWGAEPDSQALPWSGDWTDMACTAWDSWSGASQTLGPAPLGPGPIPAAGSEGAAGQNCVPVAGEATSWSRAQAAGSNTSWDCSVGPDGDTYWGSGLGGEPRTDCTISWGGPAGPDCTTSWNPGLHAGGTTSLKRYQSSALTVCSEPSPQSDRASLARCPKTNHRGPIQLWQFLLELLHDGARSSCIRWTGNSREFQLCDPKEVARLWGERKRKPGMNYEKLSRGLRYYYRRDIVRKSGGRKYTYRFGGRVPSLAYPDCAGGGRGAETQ
The method, boiled down:
as §1

The target in another test is T5, ELF3 (Homo sapiens, UniProt P78545 1-371).
T5 sequence: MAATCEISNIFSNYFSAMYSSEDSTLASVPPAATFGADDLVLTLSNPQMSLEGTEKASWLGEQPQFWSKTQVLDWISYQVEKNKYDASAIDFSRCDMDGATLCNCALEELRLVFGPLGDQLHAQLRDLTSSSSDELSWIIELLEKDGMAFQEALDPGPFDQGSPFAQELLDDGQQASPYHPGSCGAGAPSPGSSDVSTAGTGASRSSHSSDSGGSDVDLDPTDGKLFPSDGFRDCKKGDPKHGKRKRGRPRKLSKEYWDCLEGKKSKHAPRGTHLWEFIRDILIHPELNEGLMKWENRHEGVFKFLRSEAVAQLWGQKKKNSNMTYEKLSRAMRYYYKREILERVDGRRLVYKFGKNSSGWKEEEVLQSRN
In outline: as §1

A further test concerns the target CRX (Homo sapiens, UniProt O43186 1-299). In outline:
as §1

The target in a further test is ETV1 (Homo sapiens, UniProt P50549 1-477). The method, boiled down: as §1
ETV1, sequence (P50549 whole entry): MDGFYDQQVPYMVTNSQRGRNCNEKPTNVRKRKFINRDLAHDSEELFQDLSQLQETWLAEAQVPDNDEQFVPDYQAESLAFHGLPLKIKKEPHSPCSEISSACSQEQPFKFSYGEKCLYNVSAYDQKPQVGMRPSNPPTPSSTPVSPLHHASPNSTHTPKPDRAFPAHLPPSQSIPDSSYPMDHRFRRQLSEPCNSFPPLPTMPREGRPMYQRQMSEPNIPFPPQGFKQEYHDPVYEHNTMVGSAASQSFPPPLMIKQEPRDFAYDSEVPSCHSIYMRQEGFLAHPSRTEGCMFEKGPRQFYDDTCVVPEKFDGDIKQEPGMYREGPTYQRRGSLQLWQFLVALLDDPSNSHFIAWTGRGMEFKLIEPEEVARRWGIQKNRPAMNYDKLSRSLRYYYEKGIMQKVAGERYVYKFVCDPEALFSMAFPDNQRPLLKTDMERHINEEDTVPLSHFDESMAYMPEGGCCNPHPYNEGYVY

CRX, sequence (O43186 whole entry): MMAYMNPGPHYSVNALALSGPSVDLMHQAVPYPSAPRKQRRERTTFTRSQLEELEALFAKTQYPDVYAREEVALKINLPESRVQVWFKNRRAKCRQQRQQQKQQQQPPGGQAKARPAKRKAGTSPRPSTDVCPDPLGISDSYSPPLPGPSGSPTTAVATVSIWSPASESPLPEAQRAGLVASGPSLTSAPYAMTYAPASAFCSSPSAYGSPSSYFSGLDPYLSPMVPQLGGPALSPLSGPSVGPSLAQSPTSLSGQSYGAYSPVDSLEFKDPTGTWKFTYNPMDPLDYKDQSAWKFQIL
ELF4, sequence (Q99607 whole entry): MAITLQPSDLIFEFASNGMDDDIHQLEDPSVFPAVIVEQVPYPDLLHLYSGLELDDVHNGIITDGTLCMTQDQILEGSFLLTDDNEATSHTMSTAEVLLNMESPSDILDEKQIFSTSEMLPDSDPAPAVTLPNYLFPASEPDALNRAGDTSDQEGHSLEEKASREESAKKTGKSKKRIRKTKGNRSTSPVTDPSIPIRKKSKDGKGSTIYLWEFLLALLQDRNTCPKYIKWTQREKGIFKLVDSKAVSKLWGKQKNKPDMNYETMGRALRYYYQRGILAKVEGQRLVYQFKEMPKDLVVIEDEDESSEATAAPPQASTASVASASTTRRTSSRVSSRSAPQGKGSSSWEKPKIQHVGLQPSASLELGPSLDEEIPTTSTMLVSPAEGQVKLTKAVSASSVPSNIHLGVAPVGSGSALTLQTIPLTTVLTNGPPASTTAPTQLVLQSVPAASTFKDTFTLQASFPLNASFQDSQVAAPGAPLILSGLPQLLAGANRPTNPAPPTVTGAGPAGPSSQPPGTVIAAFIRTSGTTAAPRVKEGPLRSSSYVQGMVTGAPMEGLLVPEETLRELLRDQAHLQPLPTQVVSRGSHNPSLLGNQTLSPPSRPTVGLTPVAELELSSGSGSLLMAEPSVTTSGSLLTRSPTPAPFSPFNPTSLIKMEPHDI

ATCACA: the binding signal in the test with FEV was 1.11 fold enrichment (6-mer frequency, TF over GST control); in the test with ETV5, 1.13 fold enrichment (6-mer frequency, TF over GST control); with SPIC, 1.09 fold enrichment (6-mer frequency, TF over GST control); in the test with ELF4, 1.1 fold enrichment (6-mer frequency, TF over GST control); with ELK4 it was 1.02 fold enrichment (6-mer frequency, TF over GST control); with ETV2, 1.25 fold enrichment (6-mer frequency, TF over GST control). Besides, the binding signal in the test with ELF3 was 1.15 fold enrichment (6-mer frequency, TF over GST control); with CRX, 1.16 fold enrichment (6-mer frequency, TF over GST control); with ETV1, 1.04 fold enrichment (6-mer frequency, TF over GST control).
For CCGGAC, the binding signal with FEV is 2.05 fold enrichment (6-mer frequency, TF over GST control); with ETV5 it was 1.57 fold enrichment (6-mer frequency, TF over GST control); in the test with SPIC, 1.22 fold enrichment (6-mer frequency, TF over GST control); with ELF4 it was 1.44 fold enrichment (6-mer frequency, TF over GST control); with ELK4 it was 1.15 fold enrichment (6-mer frequency, TF over GST control); in the test with ETV2 it was 1.39 fold enrichment (6-mer frequency, TF over GST control). In addition, the binding signal was 1.45 fold enrichment (6-mer frequency, TF over GST control) with ELF3 and 1.53 fold enrichment (6-mer frequency, TF over GST control) with ETV1.
In the case of TCCGTT, the binding signal in the test with FEV was 1.71 fold enrichment (6-mer frequency, TF over GST control); with ETV5 it was 1.49 fold enrichment (6-mer frequency, TF over GST control); in the test with SPIC it was 1.62 fold enrichment (6-mer frequency, TF over GST control); with ELF4, 1.25 fold enrichment (6-mer frequency, TF over GST control); in the test with ELK4, 1.48 fold enrichment (6-mer frequency, TF over GST control); with ETV2 it was 1.44 fold enrichment (6-mer frequency, TF over GST control). Besides, the binding signal with ELF3 is 1.35 fold enrichment (6-mer frequency, TF over GST control); in the test with CRX, 1.13 fold enrichment (6-mer frequency, TF over GST control); in the test with ETV1, 1.36 fold enrichment (6-mer frequency, TF over GST control).
In the case of TCATGG, the binding signal with FEV was 1.05 fold enrichment (6-mer frequency, TF over GST control); in the test with ETV5 it was 1.09 fold enrichment (6-mer frequency, TF over GST control); with SPIC it was 1.16 fold enrichment (6-mer frequency, TF over GST control); with ELF4 it was 1.07 fold enrichment (6-mer frequency, TF over GST control); with ELK4, 1.05 fold enrichment (6-mer frequency, TF over GST control); with ETV2, 1.04 fold enrichment (6-mer frequency, TF over GST control). For the same sequence, the binding signal with ELF3 was 1.16 fold enrichment (6-mer frequency, TF over GST control); with CRX it was 1.07 fold enrichment (6-mer frequency, TF over GST control).
ACCGCT: the binding signal in the test with FEV is 1.17 fold enrichment (6-mer frequency, TF over GST control); in the test with ETV5, 1.1 fold enrichment (6-mer frequency, TF over GST control); in the test with SPIC, 1.13 fold enrichment (6-mer frequency, TF over GST control); with ELF4 it was 1.14 fold enrichment (6-mer frequency, TF over GST control); with ELK4, 1.18 fold enrichment (6-mer frequency, TF over GST control); with ETV2, 1.07 fold enrichment (6-mer frequency, TF over GST control). Also, the binding signal was 1.19 fold enrichment (6-mer frequency, TF over GST control) in the test with ELF3 and 1.01 fold enrichment (6-mer frequency, TF over GST control) in the test with CRX.
As to TGTGCA, the binding signal with FEV is 1.1 fold enrichment (6-mer frequency, TF over GST control); with ETV5 it was 1.15 fold enrichment (6-mer frequency, TF over GST control); in the test with SPIC, 1.38 fold enrichment (6-mer frequency, TF over GST control); with ELF4 it was 1.11 fold enrichment (6-mer frequency, TF over GST control); in the test with ELK4, 1.09 fold enrichment (6-mer frequency, TF over GST control); with ETV2, 1.01 fold enrichment (6-mer frequency, TF over GST control). Besides, the binding signal in the test with ELF3 is 1.09 fold enrichment (6-mer frequency, TF over GST control); with ETV1, 1.05 fold enrichment (6-mer frequency, TF over GST control).
On to GGCTTG, for which the binding signal with FEV was 1.01 fold enrichment (6-mer frequency, TF over GST control); in the test with ETV5 it was 1.01 fold enrichment (6-mer frequency, TF over GST control); with SPIC it was 1.12 fold enrichment (6-mer frequency, TF over GST control); with ELF4 it was 1.07 fold enrichment (6-mer frequency, TF over GST control); with ELK4, 1.12 fold enrichment (6-mer frequency, TF over GST control); with ETV2, 1.01 fold enrichment (6-mer frequency, TF over GST control). The binding signal with ELF3 is 1.11 fold enrichment (6-mer frequency, TF over GST control); with CRX, 1.06 fold enrichment (6-mer frequency, TF over GST control); with ETV1, 1.08 fold enrichment (6-mer frequency, TF over GST control).
